# Screening data as filed in PubChem BioAssay.
# The list is not random: actives were taken first. Their share in the collection is about 3.3%.
# UHRF1 MBD2 ctr = UHRF1 methylated DNA binding inhibitors, primary screen, counter-screen for MBD2 inhibitor project, biochemical, TR-FRET, human UHRF1, single concentration; E3 ubiquitin-protein ligase UHRF1 (Homo sapiens), Q96T88; UHRF1 binding to methylated oligo; inhibition, % at 4.4 µM; 370,000 tested, 0.75% active; AID 687016, 2013; in the data active = inhibition above about 21%;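 note: UHRF1 SRA domain binding a hemimethylated CpG hairpin DNA probe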
# PRMT1 FP inh = PRMT1 methyltransferase inhibitors, primary screen, biochemical, fluorescence polarization | inhibition, % at 2.79 µM | recombinant PRMT1, activity-based probe fluorescence polarization | 370,000 tested, 1.3% active;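 active = inhibition above about 21% made by adding two undisclosed values, limit read from the data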
# MBD2 DNA inh = inhibitors of MBD2 binding to methylated DNA, primary screen, biochemical, TR-FRET, DNA-binding domain, human. Methyl-CpG-binding domain protein 2 (Homo sapiens), Q9UBB5. MBD2 binding to methylated oligonucleotide. inhibition, % at 4.4 µM. 370,000 tested, 0.31% active. AID 686964, 2013; in the data active = inhibition above about 13%
# Target sequence (Q9UBB5 whole entry, looked up, the tested form may be a part): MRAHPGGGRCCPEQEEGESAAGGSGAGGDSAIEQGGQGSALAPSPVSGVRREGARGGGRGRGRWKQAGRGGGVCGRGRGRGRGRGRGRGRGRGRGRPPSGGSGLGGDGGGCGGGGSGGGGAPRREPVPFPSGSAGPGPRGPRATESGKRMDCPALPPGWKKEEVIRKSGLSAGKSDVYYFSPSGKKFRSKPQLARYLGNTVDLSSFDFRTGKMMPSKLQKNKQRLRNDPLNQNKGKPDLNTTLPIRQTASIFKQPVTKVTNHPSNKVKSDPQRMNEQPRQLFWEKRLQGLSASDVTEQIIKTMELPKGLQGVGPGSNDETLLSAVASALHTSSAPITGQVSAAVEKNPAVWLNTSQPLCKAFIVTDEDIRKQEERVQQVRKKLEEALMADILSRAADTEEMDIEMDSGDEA
# PfG6PD inh = PfG6PD enzyme inhibitors, primary screen, biochemical, fluorescence intensity, uHTS. AID 504690, 2011. glucose-6-phosphate dehydrogenase-6-phosphogluconolactonase (Plasmodium falciparum 3D7). inhibition, % at 20 µM. PfGluPho enzyme, NADPH resazurin-diaphorase fluorescence. 350,000 tested, 0.78% active;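 active = inhibition reaching at least a set limit at 20 µM in the primary screen, cut at about 59% in these data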
# PfM18AAP inh = PfM18AAP inhibitors, malaria aminopeptidase, primary screen, biochemical, QFRET, recombinant enzyme; H-Glu-NHMec fluorogenic cleavage; inhibition, % at 7.35 µM; 290,000 tested, 1.2% active; AID 1822, 2009;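 active = inhibition above the campaign mean inhibition over all tested compounds plus 3 SD, cut at about 28% in these data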
# Numbers stand for hits; i = inactive; nt = not tested or not shown.
SMILES,UHRF1 MBD2 ctr,PRMT1 FP inh,MBD2 DNA inh,PfG6PD inh,PfM18AAP inh
CC1(c2nc3ccccc3[nH]2)CCCC2=Nc3ccccc3CN21 (stereo not drawn),i,i,i,nt,nt
Cc1[nH]c(=O)c(C#N)c2c1CCCC2,i,i,i,i,i
COc1ccc(S(=O)(=O)n2ccnc2)c2cccnc12,22.1,i,i,i,i
CCN(CC)CCOC(=O)C(c1ccccc1)c1ccccc1,i,i,i,i,i
CCc1nnc(N/N=C/c2cccs2)n1N,i,i,i,i,53
CCCc1cc(=O)n2[nH]c(NC(=O)c3ccco3)nc2n1,i,i,i,i,i
CC1Cc2ccccc2N1S(=O)(=O)c1cccc(C(=O)N2Cc3ccccc3CC2C(N)=O)c1 (stereo not drawn),i,i,i,i,nt
Cc1cc(/C=C2\SC(=S)NC2=O)c(C)n1-c1ccccc1,i,i,i,i,i
O=c1[nH]c2ccccc2c2cn(-c3ccccc3)nc12,i,i,i,64,i
CCC(=O)Nc1nnc(S(=O)(=O)N(C)Cc2ccco2)s1,21,i,i,i,i
CCN(CC)C(=O)c1cccc(-c2csc(C(O)c3ccccc3)n2)c1 (stereo not drawn),22.0,i,i,nt,nt
COc1cc2c(cc1OC)C(C)N(S(=O)(=O)c1ccc(Cl)nc1)CC2 (stereo not drawn),i,i,i,i,i
CCc1cc(=O)oc2cc(C)c(CN3CCCC(C)C3)c(O)c12 (stereo not drawn),27,i,i,i,i
O=C(Nc1cccnc1)c1ccc(CSc2ccc(Cl)cc2)o1,i,i,i,nt,nt
CCCCCCC/C=N/Nc1nnc(Cc2ccccc2)c(=O)[nH]1,i,i,i,i,28
O=C(COc1ccccc1)NNc1nc2c(F)cccc2s1,i,i,i,i,i
CN1CC=C(c2ccc(C(F)(F)F)cc2)N(c2ccccc2)C1=O,i,i,i,nt,nt
CCOc1ccc(/C=c2\sc3nc(-c4ccco4)nn3c2=O)cc1OCC,39.0,i,i,i,i
CN(C)c1ccc(NS(=O)(=O)c2ccc(Cl)cc2)cc1,i,23.4,i,i,i
CCOc1cc(C(c2c(C)[nH][nH]c2=O)c2c(C)[nH][nH]c2=O)ccc1O,i,i,i,i,30
O=C1Nc2ccccc2Nc2ccccc21,23.1,i,i,i,i
CCN1C(=O)CC(N2CCC(C(=O)OC)CC2)C1=O (stereo not drawn),i,i,i,i,i
COC(=O)c1ccc2nc(-c3ccc(F)cc3)c(Cc3cccc(Cl)c3)n2c1,i,i,i,nt,nt
COc1cc(C2=NOC(C(=O)Nc3c(C)n(C)n(-c4ccccc4)c3=O)C2)cc(OC)c1OC (stereo not drawn),24.1,i,i,i,i
COc1ccc2nc(C)cc(SCC(=O)N/N=C/c3ccc(O)cc3O)c2c1,i,i,i,i,i
SMILES,UHRF1 MBD2 ctr,PRMT1 FP inh,MBD2 DNA inh,PfG6PD inh,PfM18AAP inh
O=C(CC1CCCC1)NNC(=O)c1ccccc1O,36,i,i,i,nt
CN(C)CCSc1nc(O)c(-c2ccccc2)c(=O)n1-c1ccccc1,i,i,i,i,i
CCc1c(O)nc(SCC(=O)NC(C)(C)C)n(-c2ccccc2)c1=O,i,24.4,i,i,i
Cc1ccc(-c2ccccc2NC(=O)C2C3C=CC(C3)C2C(=O)O)o1 (stereo not drawn),i,i,i,i,i
O=c1[nH]cc(C=NNc2ccccc2)c(=O)[nH]1,i,i,i,nt,nt
CSCCC(c1nc2ccccc2[nH]1)n1c(=O)c(-c2cccnc2)nc2ccccc21 (stereo not drawn),i,i,i,nt,nt
CC(Sc1nc2cc([N+](=O)[O-])ccc2n1-c1cccc(C(F)(F)F)c1)C(=O)NC(N)=O (stereo not drawn),94.6,i,i,i,i
CCOc1ccc(NC(=O)CSc2nncc(=O)n2N)cc1,i,34,i,i,i
